Screen size: about 330,000 compounds; about 670 (0.2%) were called active.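 The calls were made as follows: active = activity change below a set negative limit, meaning inhibition stronger than a set level (cut at about -70% in these data); inconclusive = activity change between two set negative limits; inactive = the rest.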 The sample as a whole holds a higher share of actives than the screen did.

This passage reports activity change, negative = inhibition results from PubChem BioAssay AID504810 (National Center for Advancing Translational Sciences (NCATS), 2011).
% is scaled to controls: 0 for no effect and ±100 for the full control effect.

This test deals with Thyrotropin receptor (Homo sapiens) (UniProt P16473). The test is described as follows: Antagonists of the Thyroid Stimulating Hormone Receptor: HTS campaign. As to conditions: TSHR-expressing cells, TSH-stimulated cAMP HTRF, 2 h; at 11.5 µM; active compounds read low. In a few lines: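 TSHR-expressing cells were treated with compounds, then stimulated with TSH at EC80 (4nM final) for 2 hours at 37 deg C. Cellular cAMP was measured by HTRF competition between lysate cAMP and cAMP-d2 for a cryptate-labelled anti-cAMP antibody.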
Sequence of Thyrotropin receptor (Homo sapiens) (P16473 whole entry, looked up): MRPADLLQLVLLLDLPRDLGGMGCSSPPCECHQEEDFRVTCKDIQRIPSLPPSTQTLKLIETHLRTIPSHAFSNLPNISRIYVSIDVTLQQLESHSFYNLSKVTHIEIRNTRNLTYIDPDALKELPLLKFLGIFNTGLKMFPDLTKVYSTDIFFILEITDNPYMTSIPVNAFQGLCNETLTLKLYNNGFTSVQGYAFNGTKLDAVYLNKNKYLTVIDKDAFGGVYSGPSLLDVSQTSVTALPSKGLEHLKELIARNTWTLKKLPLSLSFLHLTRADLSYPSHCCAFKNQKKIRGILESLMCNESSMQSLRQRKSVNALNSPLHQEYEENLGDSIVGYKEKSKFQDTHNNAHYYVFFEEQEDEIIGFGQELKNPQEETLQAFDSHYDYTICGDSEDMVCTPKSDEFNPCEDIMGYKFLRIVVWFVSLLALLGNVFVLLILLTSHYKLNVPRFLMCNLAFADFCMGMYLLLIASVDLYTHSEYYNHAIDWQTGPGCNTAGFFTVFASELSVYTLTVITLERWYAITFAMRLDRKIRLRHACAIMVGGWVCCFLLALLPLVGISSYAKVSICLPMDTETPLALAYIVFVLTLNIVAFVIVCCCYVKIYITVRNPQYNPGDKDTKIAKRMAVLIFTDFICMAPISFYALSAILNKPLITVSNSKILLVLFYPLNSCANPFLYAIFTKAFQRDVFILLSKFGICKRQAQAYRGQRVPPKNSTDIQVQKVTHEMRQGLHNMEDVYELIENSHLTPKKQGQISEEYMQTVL
In general terms: Time-resolved FRET reads energy transfer from a long-lived donor to a nearby acceptor.
Regarding `CC(NC(=O)COC(=O)c1cc(=O)[nH]c2ccccc12)c1ccccc1` (stereo unspecified), the activity change, negative = inhibition is -4.46% (inactive).

As for `CCN(/N=C/c1ccc(N(C)C)cc1)c1nc2ccccc2[nH]1`, the activity change, negative = inhibition is -6.71% (inactive).

As for `Cc1nnc(NC(=O)CSc2nccn2-c2cccc(C)c2C)s1`, the activity change, negative = inhibition is -14.2% (inactive).

`O=C(CSc1ncn[nH]1)Nc1nc(-c2cccc([N+](=O)[O-])c2)cs1`: the activity change, negative = inhibition was 7.62% (inactive).

Regarding `Cc1ccc(N(CCC(=O)O)S(=O)(=O)c2cccc(C(F)(F)F)c2)cc1`, the activity change, negative = inhibition is 22.4% (inactive).

Take `Cc1ccc(Nc2nc(N3CCOCC3)nc(N3CCOCC3)n2)cc1Cl`: the activity change, negative = inhibition is -135% (active).

For `O=C(NCc1ccccc1Cl)C1CCCO1` (stereo unspecified), the activity change, negative = inhibition was -3.41% (inactive).

Consider `CC(=O)N=c1ncn(CC(COC(C)=O)OC(C)=O)c2nc[nH]c12` (stereo unspecified), for which the activity change, negative = inhibition is -10.8% (inactive).

As for `CCN(CC)C(=O)CSc1nnc(-c2ccc(S(=O)(=O)NCc3ccccc3Cl)cc2)o1`, the activity change, negative = inhibition is -13.6% (inactive).

As to `O=C(COc1ccc(Cl)cc1)Nc1ccc2c(c1)OCO2`, the activity change, negative = inhibition was -1.65% (inactive).

As for `COc1cccc(NC(=O)C2CCCN(c3ncnc4c3nc3n4CCCCC3)C2)c1` (stereo unspecified), the activity change, negative = inhibition is -12.1% (inactive).

With `O=C(CCN1C(=O)C2C3CCC(C3)C2C1=O)Nc1ccc(Cl)cc1Cl` (stereo unspecified), the activity change, negative = inhibition is 1.9% (inactive).

For the compound `CCNC(=O)NC(=O)C(C)OC(=O)C1CCN(S(=O)(=O)c2ccccc2F)CC1` (stereo unspecified), the activity change, negative = inhibition is 15.3% (inactive).

`CCCN(c1ccc(C(C)C)cc1)S(=O)(=O)c1c(C)[nH]c(=O)[nH]c1=O`: the activity change, negative = inhibition is -12.7% (inactive).

On to `OCC(O)CN(c1ccccc1)c1ccccc1` (stereo unspecified), for which the activity change, negative = inhibition is 3.75% (inactive).

Consider `O=C(CC(O)(C(F)(F)F)C(F)(F)F)Nc1ccc(Cl)c(Cl)c1`, for which the activity change, negative = inhibition is -74.6% (active).

`CCO[C@@H]1OC(C(=O)NCc2nc3ccccc3[nH]2)=C[C@H](C2CCCCC2)[C@H]1CCCO`: the activity change, negative = inhibition was -6.97% (inactive).

Take `N#Cc1nc(Cc2cccc3ccccc23)oc1NCc1ccc2c(c1)OCO2`: the activity change, negative = inhibition is -94.7% (active).

In the case of `O=[N+]([O-])c1c(NCCO)cc(Sc2nc3ccccc3s2)c2nonc12`, the activity change, negative = inhibition is -94.3% (active).

For `Cc1cc(C)c(C#N)c(SCC(=O)Nc2ccccc2)n1`, the activity change, negative = inhibition is 1.53% (inactive).

On to `COc1cccc(CNC(=O)c2nnn(CC(=O)Nc3cc(C)ccc3C)c2N)c1`, for which the activity change, negative = inhibition is 4.35% (inactive).

Take `COc1ccc(S(=O)(=O)N2CCN(C)CC2)c(C)c1`: the activity change, negative = inhibition is -0.476% (inactive).

On to `CCCn1c(=O)c2[nH]c(-c3ccc(OCC(=O)NCCN)cc3)nc2n(CCC)c1=O`, for which the activity change, negative = inhibition was 26.4% (inactive).

Regarding `CCn1ccnc1CNC(=O)CC1C(=O)NCCN1CCCc1ccccc1` (stereo unspecified), the activity change, negative = inhibition was 8.41% (inactive).

Turning to `Cc1ccc2cc(C)c(N3CCN(c4ccc(F)cc4)CC3)nc2c1`, the activity change, negative = inhibition was 12.4% (inactive).

As to `CCC1SC2=NCCN2C1(O)c1ccc(Cl)cc1` (stereo unspecified), the activity change, negative = inhibition is 6.43% (inactive).
